{"source": "PubChem BioAssay (NCATS)", "note": "Active and inactive are the calls of the source. The call rests on the fitted dose curve.", "data": [{"molecular_target": "Tumor susceptibility gene 101 protein (Homo sapiens) (UniProt Q99816)", "sequence (Q99816 whole entry, looked up, the tested form may be a part)": "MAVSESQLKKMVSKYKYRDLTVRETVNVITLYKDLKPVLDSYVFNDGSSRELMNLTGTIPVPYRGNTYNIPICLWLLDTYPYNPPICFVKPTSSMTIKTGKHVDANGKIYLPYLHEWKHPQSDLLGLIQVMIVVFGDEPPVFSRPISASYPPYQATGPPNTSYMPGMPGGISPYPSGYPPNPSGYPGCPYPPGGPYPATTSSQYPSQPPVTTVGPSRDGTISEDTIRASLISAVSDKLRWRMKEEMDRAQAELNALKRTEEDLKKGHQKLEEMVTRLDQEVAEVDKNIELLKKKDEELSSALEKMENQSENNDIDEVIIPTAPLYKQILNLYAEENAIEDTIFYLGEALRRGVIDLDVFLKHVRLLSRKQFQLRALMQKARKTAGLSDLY", "assay": "qHTS Validation Assay for Iinhibitors of HIV-1 Budding by Blocking the Interaction of PTAP/TSG101 (AID 485342)", "settings": "TSG101-PTAP binding, fluorescence polarization, 4-point titration; series mostly up to 115 µM", "procedure,_shortened": "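Fluorescence anisotropy measured PTAP-Tsg101 interaction. Final concentrations were 10 uM protein domain and 50 nM labeled peptide, equilibrated 20 min at room temperature.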", "values": [{"smiles": "CCOC(=O)N1CCC(=C2c3ccc(Cl)cc3CCc3cccnc32)CC1", "outcome": "inactive"}, {"smiles": "O=C(Nc1nc2ccccc2n1CCN1CCOCC1)c1cccc([N+](=O)[O-])c1", "outcome": "inactive"}, {"smiles": "C[C@]12CCC(=O)C=C1CC[C@@H]1[C@@H]2[C@@H](O)C[C@@]2(C)[C@H]1CC[C@]2(O)C(=O)CO", "outcome": "inactive"}, {"smiles": "O=C(O)COCCN1CCN(C(c2ccccc2)c2ccc(Cl)cc2)CC1", "note": "(stereo not given)", "outcome": "inactive"}, {"smiles": "NNCCc1ccccc1", "outcome": "inactive"}, {"smiles": "NC(N)=NC(=O)c1nc(Cl)c(N)nc1N", "outcome": "inactive"}, {"smiles": "NCCc1ccc(O)c(O)c1", "outcome": "inactive"}, {"smiles": "Cc1[nH]c(=O)c(C#N)cc1-c1ccncc1", "outcome": "inactive"}, {"smiles": "Cc1cc2c(C(C)C)c(O)c(O)c(C=O)c2c(O)c1-c1c(C)cc2c(C(C)C)c(O)c(O)c(C=O)c2c1O", "outcome": "inactive"}, {"smiles": "NC[C@H](O)c1ccc(O)c(O)c1", "outcome": "inactive"}, {"smiles": "Cc1[nH]c(=O)c(C#N)cc1-c1ccc2nccn2c1", "outcome": "inactive"}, {"smiles": "Cc1cccc(-c2[nH]c(C(C)(C)C)nc2-c2ccc3nccnc3c2)n1", "outcome": "inactive"}, {"smiles": "OC(CCN1CCCCC1)(c1ccccc1)C1CC2C=CC1C2", "note": "(stereo not given)", "outcome": "inactive"}, {"smiles": "O=C1CCc2cc(OCCCCc3nnnn3C3CCCCC3)ccc2N1", "outcome": "inactive"}, {"smiles": "Cc1oncc1C(=O)Nc1ccc(C(F)(F)F)cc1", "outcome": "inactive"}, {"smiles": "Nc1ncnc2nc(-c3ccc(N4CCOCC4)nc3)cc(-c3cccc(Br)c3)c12", "outcome": "inactive"}, {"smiles": "Nc1nc2ccc(OC(F)(F)F)cc2s1", "outcome": "inactive"}, {"smiles": "Nc1nc2c(ncn2COCCO)c(=O)[nH]1", "outcome": "inactive"}, {"smiles": "Clc1cccc(Cl)c1NC1=NCCN1", "outcome": "inactive"}, {"smiles": "c1ccc([C@H]2CN3CCSC3=N2)cc1", "outcome": "inactive"}]}]}
